This is part of a sample that, as a whole, favours compounds with a hit. Of some 83,000 tested, about 20% had one in any assay.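 Plates (96-well) were seeded with cells, treated with compound at one concentration, and incubated for 48 hours before percent growth was determined.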 Values without a mark were called inactive. The source made the active and inactive calls.

The subject of the assay is NCI/ADR-RES ovarian. Put plainly: NCI-60 one-dose screen, 48 h (100 = growth as untreated, 0 = no growth, -100 = all killed). The note with it: 10 µM unless noted. On the procedure: Growth inhibition of the NCI/ADR-RES human […] tumor cell line is measured as a screen for anti-cancer activity. Cells are grown in 96 well plates and exposed to the test compound for 48 hours. Compounds are tested at a single concentration, which is 10^-5 M for most compounds. The reported endpoint is percent growth (GI% or GIPRCNT), where numbers from 0 - 100% represent growth inhibition, and numbers from -100% - 0 represent cell death. For example, a value of 40 represents 60% growth inhibition. A value of 0 means no net growth occurred over the course of the experiment. A value of -40 indicates 40% of cells at the beginning of the experiment died by the end of the experiment. A value of -100 means all cells are dead at the end of the experiment.
NCI-60 Human Tumor Cell Lines Screen was performed using the standard one-dose NCI protocol, which is described in more detail at https://dtp.cancer.gov/discovery_development/nci-60/default.htm.
Compounds with GIPRCNT values below 10 were considered active. Activity score was based on GIPRCNT using the following formula: […]
Score is 0 for GIPRCNT values of 100 or above, 50 for GIPRCNT values of 0, and 100 for GIPRCNT values of -100.
Regarding `CC(=O)Nc1ccc(O)c(C)c1`, the growth was 102%.
The result for `C=C(OC(C)=O)c1ccccc1` reads 109%; that for `CCOC(=O)C(CCC#N)(CCC#N)C(=O)OCC`, 105%; that for `OC1Cc2ccccc2C1`, 93.9%.
For `O=Cc1ccc(O)c(O)c1`, the growth was 93.1%.
The result for `Nc1nnc2cc(F)ccc2n1` reads 103%.
The result for `CC(=O)OC(C)c1cccc(C#N)c1` (stereo not given) reads 106%; that for `CCN(CC)CCN1CNC(=S)NC1`, 106%; that for `CC(=O)NC(O)C(Cl)Cl` (stereo not given), 98.5%.
Turning to `COC(CCCl)c1ccc(Cl)cc1` (stereo not given), the growth is 98.6%.
As for `NC(=S)N/N=C/c1ccc(Cl)cc1`, the growth was 100%.
In the case of `CCN(CC)c1ccc2nc3ccc(N=Nc4ccc(N(C)C)cc4)cc3[n+](-c3ccccc3)c2c1` it was 0.224% (active).
With `CCOc1ccncc1[N+](=O)[O-]`, the growth is 106%.
As for `O=[n+]1ccn([O-])c2ccccc21`, the growth was 103%.
Turning to `O=C(NC1CCCCC1)c1ccc(Cl)cc1`, the growth was 101%.
The result for `OCC1OC(n2ccc3c2ncn2ncnc32)C(O)C1O` (stereo not given) reads 23.1%.
Turning to `CSc1nsc(N)n1`, the growth was 101%.
As for `CCCCn1cnc2c(=O)[nH]cnc21`, the growth was 113%.
The result for `Nc1c(O)c(S(=O)(=O)O)c(O)c2c1C(=O)c1ccccc1C2=O` reads 17.8%; that for `COC1OC(COC(C)=O)C(OC(C)=O)C(OC(C)=O)C1OC(C)=O` (stereo not given), 95.2%; that for `Nc1ccn(C2CC(N)C(CO)O2)c(=O)n1` (stereo not given), 46%.
The result for `CCCCNc1ccc(-c2ccc(NCCCC)cc2)cc1` reads 79.3%; that for `O=[N+]([O-])c1c(O)c(CNCCCO)cc(CNCCCO)c1O`, 104%; that for `CC(C)c1ccccc1NC(=O)N1CCC(C(C)C)CC1`, 111%.
The result for `O=c1[nH]c(=O)c2cc(Cl)cc(Cl)c2[nH]1` reads 131%; that for `CCCCNC(=O)c1ccc(OCC)cc1`, 100%.
Regarding `CCCCCCCCCCCCCCCCOc1ccccc1NC(=O)CC(C)=O`, the growth is 100%.
In the case of `Cn1c(=O)c2[nH]c(CC(=O)O)nc2n(C)c1=O` it was 102%.
The result for `CCN(CC)CCCC(C)NC(=S)N/N=C(\C)c1ccccn1` (stereo not given) reads 93.7%; that for `CC(CC(CCC(=O)O)(c1ccccc1)c1ccccc1)N(C)C` (stereo not given), 108%; that for `CCNC(=O)Oc1ccc[nH]c1=O`, 102%.
The result for `CC1(C)CCC(C)(C)NC(=S)N1` reads 108%.
As for `CCOC(=O)N[C@H]1CCc2cc(OC)c(OC)c(OC)c2-c2ccc(SC)c(=O)cc21`, the growth was 0.533% (active).
Consider `COc1ccc(Br)c(C=O)c1`, for which the growth is 51.6%.
The result for `CN1CCN(C(=S)S)CC1` reads 108%.
In the case of `CCC1CCC(C)NC1` (stereo not given) it was 101%.
`O=C(CCl)Oc1ccc([N+](=O)[O-])cc1`: the growth is 105%.
Take `CC1=CC(=Nc2ccc(N(C)C)cc2)C=C(C)C1=O`: the growth is 83.2%.
Consider `Oc1cc2ccccc2c(-c2c(O)c(O)cc3ccccc23)c1O`, for which the growth was 23%.
For `COc1cccc2c1Cc1ccccc1-2`, the growth is 98.6%.

For the origin of these results see PubChem BioAssay (NCI).
